Measured values taken from publication PMC7862700, “An all-to-all approach to the identification of sequence-specific readers for epigenetic DNA modifications on cytosine”.

Key:
Assay in all cases: DAPPL (digital affinity profiling via proximity ligation, sequencing); 10 mM Tris-HCl pH 7.5, 50 mM NaCl, 1 mM DTT, 4% glycerol, room temperature, 30 min; GST-TFs on glutathione beads, 16-mer random dsDNA library, 0.1% formaldehyde crosslink after washing; high values mean tight binding
FLI1 = target: T1, FLI1 (Homo sapiens, UniProt Q01543 1-452); settings: protein: recombinant; tags: N-terminal GST; dsDNA, one strand shown
T1 sequence: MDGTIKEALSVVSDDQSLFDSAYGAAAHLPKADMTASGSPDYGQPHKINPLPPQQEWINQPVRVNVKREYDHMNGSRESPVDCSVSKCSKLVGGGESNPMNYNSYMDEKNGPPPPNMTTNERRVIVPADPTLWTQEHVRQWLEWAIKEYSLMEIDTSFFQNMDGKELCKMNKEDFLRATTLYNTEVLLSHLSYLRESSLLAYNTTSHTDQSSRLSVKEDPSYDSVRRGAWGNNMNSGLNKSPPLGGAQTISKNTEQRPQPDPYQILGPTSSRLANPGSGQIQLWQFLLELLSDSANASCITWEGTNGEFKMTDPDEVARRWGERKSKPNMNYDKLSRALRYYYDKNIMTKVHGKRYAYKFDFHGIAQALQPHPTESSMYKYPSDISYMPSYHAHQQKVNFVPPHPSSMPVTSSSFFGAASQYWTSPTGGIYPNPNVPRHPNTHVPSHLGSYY
In short: (§1)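 The binding signal reported is, for every hexamer, its read frequency for a factor over its read frequency for the tag-only sample. Reads came from pools of yeast-expressed, GST-fused human transcription factors on glutathione beads, barcoded with DNA and mixed with that sample, which were incubated with 200 nmole of a random double-stranded 16-mer DNA library in Tris/NaCl/DTT/glycerol buffer at room temperature for 30 min. After washing, the pools were crosslinked with 0.1% formaldehyde, proximity-ligated with BsaI/T4 ligase for 1 h at 37 °C, PCR-amplified and sequenced on an Illumina NextSeq500.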

ELK1 = target: T2, ELK1 (Homo sapiens, UniProt P19419 1-428); settings: protein: recombinant; tags: N-terminal GST; dsDNA, one strand shown
T2 sequence: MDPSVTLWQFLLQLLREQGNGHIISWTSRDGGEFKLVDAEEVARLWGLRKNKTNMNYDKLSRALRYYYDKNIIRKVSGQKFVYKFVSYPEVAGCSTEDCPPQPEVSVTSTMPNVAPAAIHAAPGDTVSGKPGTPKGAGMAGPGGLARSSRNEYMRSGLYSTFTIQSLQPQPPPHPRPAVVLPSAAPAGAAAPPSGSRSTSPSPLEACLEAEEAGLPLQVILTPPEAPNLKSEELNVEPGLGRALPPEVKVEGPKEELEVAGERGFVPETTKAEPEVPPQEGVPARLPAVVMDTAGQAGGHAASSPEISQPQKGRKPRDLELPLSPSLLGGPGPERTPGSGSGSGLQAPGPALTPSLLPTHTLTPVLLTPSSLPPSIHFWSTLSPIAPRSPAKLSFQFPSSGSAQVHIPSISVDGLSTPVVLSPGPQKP
In short: as §1

GABPA = target: T3, GABPA (Homo sapiens, UniProt Q06546 1-454); settings: protein: recombinant; tags: N-terminal GST; dsDNA, one strand shown
T3 sequence: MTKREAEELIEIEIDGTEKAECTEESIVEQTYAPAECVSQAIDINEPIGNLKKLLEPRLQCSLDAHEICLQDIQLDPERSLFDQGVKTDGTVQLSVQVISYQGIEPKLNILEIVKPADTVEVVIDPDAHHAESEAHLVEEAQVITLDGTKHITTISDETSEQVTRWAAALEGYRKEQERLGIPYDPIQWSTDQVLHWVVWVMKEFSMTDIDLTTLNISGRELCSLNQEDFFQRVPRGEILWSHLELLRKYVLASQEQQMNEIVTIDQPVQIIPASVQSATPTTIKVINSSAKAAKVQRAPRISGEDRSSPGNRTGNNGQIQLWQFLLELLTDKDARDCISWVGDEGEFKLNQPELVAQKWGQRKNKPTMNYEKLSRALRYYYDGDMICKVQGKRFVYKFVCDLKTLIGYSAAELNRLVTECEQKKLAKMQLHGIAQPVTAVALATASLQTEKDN
In short: as §1

ERG = target: T4, ERG (Homo sapiens, UniProt P11308 1-479); settings: protein: recombinant; tags: N-terminal GST; dsDNA, one strand shown
T4 sequence: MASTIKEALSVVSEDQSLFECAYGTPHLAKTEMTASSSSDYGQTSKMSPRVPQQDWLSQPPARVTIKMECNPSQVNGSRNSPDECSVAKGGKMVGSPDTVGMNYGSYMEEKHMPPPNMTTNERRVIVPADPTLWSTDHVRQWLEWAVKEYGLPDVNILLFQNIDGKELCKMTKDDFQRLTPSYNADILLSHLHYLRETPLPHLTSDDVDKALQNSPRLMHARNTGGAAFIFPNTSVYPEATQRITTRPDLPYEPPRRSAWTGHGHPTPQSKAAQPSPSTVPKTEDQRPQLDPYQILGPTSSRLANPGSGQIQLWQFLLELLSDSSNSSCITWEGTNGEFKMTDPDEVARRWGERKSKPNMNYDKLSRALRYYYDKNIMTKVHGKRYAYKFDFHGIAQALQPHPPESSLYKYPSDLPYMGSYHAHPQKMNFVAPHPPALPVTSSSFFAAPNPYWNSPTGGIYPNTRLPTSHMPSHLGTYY
In short: as §1

ELF1 = ELF1 (Homo sapiens, UniProt P32519 1-619); settings: protein: recombinant; tags: N-terminal GST; dsDNA, one strand shown
ELF1, sequence (P32519 whole entry): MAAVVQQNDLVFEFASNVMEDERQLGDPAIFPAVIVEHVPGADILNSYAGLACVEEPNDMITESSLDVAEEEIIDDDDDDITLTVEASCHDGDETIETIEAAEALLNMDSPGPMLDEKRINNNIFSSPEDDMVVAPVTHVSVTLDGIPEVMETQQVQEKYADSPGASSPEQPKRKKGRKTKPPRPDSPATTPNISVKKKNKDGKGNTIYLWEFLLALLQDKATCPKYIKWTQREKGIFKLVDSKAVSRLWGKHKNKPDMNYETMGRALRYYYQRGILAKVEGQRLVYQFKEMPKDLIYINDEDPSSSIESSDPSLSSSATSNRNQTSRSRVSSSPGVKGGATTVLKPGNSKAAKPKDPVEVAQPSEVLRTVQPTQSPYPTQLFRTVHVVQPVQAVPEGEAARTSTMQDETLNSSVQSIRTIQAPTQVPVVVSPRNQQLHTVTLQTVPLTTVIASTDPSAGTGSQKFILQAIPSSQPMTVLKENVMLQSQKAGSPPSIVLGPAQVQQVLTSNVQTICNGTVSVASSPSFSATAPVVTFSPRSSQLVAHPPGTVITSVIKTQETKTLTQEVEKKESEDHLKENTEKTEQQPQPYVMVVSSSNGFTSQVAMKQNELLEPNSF
In short: as §1

EHF = target: T5, EHF (Homo sapiens, UniProt Q9NZC4 1-300); settings: protein: recombinant; tags: N-terminal GST; dsDNA, one strand shown
T5 sequence: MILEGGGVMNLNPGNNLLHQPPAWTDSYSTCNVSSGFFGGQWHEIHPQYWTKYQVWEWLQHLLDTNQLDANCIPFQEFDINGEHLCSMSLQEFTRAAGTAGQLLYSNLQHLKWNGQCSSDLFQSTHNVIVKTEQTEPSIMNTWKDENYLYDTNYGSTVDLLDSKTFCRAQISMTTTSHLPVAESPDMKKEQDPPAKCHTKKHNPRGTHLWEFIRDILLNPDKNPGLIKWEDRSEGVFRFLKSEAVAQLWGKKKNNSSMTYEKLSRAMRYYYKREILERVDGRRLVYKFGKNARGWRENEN
In short: as §1

SPIB = SPIB (Homo sapiens, UniProt Q01892 1-262); settings: protein: recombinant; tags: N-terminal GST; dsDNA, one strand shown
SPIB, sequence (Q01892 whole entry): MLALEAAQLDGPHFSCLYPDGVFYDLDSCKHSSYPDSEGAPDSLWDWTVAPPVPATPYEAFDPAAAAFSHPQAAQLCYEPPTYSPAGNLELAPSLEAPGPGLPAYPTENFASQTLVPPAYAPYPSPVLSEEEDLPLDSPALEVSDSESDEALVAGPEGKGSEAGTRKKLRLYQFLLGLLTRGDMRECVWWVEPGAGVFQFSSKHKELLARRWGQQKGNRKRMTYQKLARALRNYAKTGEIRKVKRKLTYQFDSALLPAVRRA
In short: as §1

ELK3 = target: T6, ELK3 (Homo sapiens, UniProt P41970 1-407); settings: protein: recombinant; tags: N-terminal GST; dsDNA, one strand shown
T6 sequence: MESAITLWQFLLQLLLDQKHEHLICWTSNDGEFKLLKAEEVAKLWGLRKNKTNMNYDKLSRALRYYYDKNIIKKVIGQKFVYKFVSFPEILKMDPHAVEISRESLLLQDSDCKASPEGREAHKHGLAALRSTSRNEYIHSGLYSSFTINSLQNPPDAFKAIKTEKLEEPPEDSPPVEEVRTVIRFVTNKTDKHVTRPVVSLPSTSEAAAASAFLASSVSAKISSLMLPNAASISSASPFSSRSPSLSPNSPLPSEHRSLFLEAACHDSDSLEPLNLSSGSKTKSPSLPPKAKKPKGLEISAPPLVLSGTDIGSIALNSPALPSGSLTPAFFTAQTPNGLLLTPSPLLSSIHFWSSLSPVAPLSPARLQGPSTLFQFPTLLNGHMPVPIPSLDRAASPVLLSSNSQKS
In short: as §1

FEV = target: T7, FEV (Homo sapiens, UniProt Q99581 1-238); settings: protein: recombinant; tags: N-terminal GST; dsDNA, one strand shown
T7 sequence: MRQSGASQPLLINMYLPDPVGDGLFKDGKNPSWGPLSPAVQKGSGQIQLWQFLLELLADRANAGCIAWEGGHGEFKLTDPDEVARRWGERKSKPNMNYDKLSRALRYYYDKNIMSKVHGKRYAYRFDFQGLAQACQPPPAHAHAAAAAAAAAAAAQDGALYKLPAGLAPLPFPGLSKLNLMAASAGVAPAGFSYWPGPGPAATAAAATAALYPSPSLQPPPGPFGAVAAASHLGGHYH
In short: as §1

ETV5 = ETV5 (Homo sapiens, UniProt P41161 1-510); settings: protein: recombinant; tags: N-terminal GST; dsDNA, one strand shown
ETV5, sequence (P41161 whole entry): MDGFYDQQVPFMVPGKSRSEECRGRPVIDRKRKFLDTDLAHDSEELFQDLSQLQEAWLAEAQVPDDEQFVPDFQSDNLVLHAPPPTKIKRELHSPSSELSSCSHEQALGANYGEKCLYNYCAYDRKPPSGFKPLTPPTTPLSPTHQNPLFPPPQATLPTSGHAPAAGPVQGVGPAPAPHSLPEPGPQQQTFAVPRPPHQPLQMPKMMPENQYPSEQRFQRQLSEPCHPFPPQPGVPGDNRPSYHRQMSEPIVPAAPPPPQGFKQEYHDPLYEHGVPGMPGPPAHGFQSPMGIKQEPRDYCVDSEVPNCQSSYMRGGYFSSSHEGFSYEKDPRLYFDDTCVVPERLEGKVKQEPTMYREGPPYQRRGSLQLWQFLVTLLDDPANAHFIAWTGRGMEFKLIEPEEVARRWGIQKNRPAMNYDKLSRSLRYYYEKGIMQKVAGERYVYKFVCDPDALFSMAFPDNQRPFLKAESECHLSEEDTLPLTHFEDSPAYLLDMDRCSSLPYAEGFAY
In short: as §1

HSF1 = HSF1 (Homo sapiens, UniProt Q00613 1-529); settings: protein: recombinant; tags: N-terminal GST; chain copies: 3; dsDNA, one strand shown
HSF1, sequence (Q00613 whole entry): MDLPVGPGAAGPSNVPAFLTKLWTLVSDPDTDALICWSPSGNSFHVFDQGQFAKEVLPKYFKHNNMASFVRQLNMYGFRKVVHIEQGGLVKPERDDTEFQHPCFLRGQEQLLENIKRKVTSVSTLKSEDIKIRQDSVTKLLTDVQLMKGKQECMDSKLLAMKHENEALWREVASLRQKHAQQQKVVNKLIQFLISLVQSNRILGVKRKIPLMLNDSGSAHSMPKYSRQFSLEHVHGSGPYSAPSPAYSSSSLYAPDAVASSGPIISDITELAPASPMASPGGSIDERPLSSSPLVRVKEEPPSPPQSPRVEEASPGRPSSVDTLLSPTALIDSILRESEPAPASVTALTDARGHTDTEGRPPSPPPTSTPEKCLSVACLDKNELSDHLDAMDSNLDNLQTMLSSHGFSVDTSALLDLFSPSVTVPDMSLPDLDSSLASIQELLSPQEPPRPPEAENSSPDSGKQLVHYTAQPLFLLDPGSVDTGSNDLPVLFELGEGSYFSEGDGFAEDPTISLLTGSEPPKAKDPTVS
In short: as §1

SPIC = target: T8, SPIC (Homo sapiens, UniProt Q8N5J4 1-248); settings: protein: recombinant; tags: N-terminal GST; dsDNA, one strand shown
T8 sequence: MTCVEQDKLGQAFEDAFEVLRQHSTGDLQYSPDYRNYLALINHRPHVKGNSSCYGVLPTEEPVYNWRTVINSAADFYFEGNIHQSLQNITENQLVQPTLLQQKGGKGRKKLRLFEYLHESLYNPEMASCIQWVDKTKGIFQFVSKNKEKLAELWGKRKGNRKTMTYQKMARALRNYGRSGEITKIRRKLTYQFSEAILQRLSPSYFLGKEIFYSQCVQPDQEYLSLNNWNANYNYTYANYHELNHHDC
In short: as §1

ELF4 = ELF4 (Homo sapiens, UniProt Q99607 1-663); settings: protein: recombinant; tags: N-terminal GST; dsDNA, one strand shown
ELF4, sequence (Q99607 whole entry): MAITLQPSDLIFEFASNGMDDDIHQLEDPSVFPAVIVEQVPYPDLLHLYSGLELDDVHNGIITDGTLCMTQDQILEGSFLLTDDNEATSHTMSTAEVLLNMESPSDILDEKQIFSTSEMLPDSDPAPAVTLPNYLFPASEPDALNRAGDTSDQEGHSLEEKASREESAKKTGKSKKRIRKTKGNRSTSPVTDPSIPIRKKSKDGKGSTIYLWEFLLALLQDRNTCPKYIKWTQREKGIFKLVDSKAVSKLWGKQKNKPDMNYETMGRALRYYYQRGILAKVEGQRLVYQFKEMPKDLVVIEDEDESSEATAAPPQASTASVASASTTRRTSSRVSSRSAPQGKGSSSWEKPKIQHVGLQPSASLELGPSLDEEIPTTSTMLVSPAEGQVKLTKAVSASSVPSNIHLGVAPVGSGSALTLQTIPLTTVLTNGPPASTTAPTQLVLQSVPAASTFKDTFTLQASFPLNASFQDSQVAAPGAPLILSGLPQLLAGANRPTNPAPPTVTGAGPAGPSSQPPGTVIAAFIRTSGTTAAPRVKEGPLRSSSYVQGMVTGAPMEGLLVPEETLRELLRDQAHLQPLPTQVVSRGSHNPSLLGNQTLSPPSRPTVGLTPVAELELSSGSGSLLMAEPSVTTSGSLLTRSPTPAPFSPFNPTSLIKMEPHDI
In short: as §1

ELK4 = target: T9, ELK4 (Homo sapiens, UniProt P28324-2 1-405); settings: protein: recombinant; tags: N-terminal GST; dsDNA, one strand shown
T9 sequence: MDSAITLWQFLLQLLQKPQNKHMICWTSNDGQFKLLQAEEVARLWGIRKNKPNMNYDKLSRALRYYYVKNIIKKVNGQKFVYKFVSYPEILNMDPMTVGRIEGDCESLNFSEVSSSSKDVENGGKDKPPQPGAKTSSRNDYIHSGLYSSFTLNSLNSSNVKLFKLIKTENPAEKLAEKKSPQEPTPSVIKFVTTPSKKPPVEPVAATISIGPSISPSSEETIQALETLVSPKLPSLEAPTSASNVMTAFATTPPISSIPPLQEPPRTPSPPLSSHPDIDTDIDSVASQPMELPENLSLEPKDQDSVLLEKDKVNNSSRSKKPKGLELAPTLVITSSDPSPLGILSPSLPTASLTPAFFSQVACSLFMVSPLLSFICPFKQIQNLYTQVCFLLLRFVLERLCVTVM
In short: as §1

ETV2 = target: T10, ETV2 (Homo sapiens, UniProt O00321 1-342); settings: protein: recombinant; tags: N-terminal GST; dsDNA, one strand shown
T10 sequence: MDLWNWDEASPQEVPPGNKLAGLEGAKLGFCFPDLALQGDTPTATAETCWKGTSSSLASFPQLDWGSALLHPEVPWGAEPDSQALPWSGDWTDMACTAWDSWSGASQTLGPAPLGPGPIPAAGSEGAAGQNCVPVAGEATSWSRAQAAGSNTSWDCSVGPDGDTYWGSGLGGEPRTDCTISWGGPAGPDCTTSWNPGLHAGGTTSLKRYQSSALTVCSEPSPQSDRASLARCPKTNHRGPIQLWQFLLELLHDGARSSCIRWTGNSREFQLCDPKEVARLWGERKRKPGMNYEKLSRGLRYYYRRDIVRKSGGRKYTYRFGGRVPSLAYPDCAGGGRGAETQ
In short: as §1

ELF3 = target: T11, ELF3 (Homo sapiens, UniProt P78545 1-371); settings: protein: recombinant; tags: N-terminal GST; dsDNA, one strand shown
T11 sequence: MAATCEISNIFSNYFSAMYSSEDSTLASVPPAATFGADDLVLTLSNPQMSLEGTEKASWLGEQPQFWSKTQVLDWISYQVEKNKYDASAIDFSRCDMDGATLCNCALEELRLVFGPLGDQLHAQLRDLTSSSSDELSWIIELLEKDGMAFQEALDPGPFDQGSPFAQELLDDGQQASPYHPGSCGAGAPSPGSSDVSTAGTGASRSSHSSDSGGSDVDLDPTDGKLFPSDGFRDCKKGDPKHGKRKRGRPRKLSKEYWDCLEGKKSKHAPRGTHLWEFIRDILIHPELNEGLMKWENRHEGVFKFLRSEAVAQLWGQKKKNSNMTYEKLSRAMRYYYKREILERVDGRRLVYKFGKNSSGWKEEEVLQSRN
In short: as §1

ETV1 = ETV1 (Homo sapiens, UniProt P50549 1-477); settings: protein: recombinant; tags: N-terminal GST; dsDNA, one strand shown
ETV1, sequence (P50549 whole entry): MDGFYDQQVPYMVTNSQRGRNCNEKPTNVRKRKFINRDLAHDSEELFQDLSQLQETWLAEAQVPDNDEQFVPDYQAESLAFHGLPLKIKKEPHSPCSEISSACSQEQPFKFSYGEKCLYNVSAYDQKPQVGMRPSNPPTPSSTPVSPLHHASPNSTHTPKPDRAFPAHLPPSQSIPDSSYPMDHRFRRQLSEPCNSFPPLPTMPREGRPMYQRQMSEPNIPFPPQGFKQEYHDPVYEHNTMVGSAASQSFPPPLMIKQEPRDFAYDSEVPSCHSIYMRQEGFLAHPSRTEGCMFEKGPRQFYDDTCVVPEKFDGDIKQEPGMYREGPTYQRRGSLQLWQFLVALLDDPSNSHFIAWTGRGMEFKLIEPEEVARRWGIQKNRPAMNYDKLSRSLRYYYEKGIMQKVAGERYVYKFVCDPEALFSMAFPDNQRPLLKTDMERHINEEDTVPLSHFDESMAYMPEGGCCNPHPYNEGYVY
In short: as §1

Sequence: GATGGT
- binding signal (FLI1): 1.25 fold enrichment (6-mer frequency, TF over GST control)
- binding signal (ELK1): 1.16 fold enrichment (6-mer frequency, TF over GST control)
- binding signal (GABPA): 1.16 fold enrichment (6-mer frequency, TF over GST control)
- binding signal (ERG): 1.23 fold enrichment (6-mer frequency, TF over GST control)
- binding signal (ELF1): 1.14 fold enrichment (6-mer frequency, TF over GST control)
- binding signal (EHF): 1.06 fold enrichment (6-mer frequency, TF over GST control)
- binding signal (SPIB): 1.19 fold enrichment (6-mer frequency, TF over GST control)
- binding signal (ELK3): 1.17 fold enrichment (6-mer frequency, TF over GST control)
- binding signal (FEV): 1.07 fold enrichment (6-mer frequency, TF over GST control)
- binding signal (ETV5): 1.16 fold enrichment (6-mer frequency, TF over GST control)
- binding signal (HSF1): 1.02 fold enrichment (6-mer frequency, TF over GST control)
- binding signal (SPIC): 1.19 fold enrichment (6-mer frequency, TF over GST control)
- binding signal (ELF4): 1.11 fold enrichment (6-mer frequency, TF over GST control)
- binding signal (ELK4): 1.18 fold enrichment (6-mer frequency, TF over GST control)
- binding signal (ETV2): 1.37 fold enrichment (6-mer frequency, TF over GST control)
- binding signal (ELF3): 1.19 fold enrichment (6-mer frequency, TF over GST control)
- binding signal (ETV1): 1.22 fold enrichment (6-mer frequency, TF over GST control)
